The full list was thinned out, with hits kept by preference.
FECH block: blocks human mitochondrial ferrochelatase activity; purified FECH, Ni-mesoporphyrin absorbance 550 nm; calls only at 10 µM (by protocol); hit rate 3.3% among 20,000; AID 1671448;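 active = enzyme reaction rate more than 3 SD below the solvent-only control wells on the same plate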;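 also: lower slope than DMSO wells means FECH inhibition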
Target sequence (P22830 whole entry, looked up): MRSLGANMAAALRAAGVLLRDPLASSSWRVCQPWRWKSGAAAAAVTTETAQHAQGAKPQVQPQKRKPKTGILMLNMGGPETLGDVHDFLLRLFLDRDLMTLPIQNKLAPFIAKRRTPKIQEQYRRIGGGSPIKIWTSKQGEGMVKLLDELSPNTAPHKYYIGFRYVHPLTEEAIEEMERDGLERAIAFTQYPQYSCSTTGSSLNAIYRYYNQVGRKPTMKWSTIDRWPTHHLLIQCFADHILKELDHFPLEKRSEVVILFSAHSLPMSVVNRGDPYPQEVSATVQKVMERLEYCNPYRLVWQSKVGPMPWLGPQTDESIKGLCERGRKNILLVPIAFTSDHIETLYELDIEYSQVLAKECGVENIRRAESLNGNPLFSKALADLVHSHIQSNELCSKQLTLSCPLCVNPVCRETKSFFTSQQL
* marks the source's active call; other numbers are inactive results.

Screening CCOC(=O)c1c(NC(=O)c2ccco2)sc2c1CCN(C(C)C)C2 returned FECH block inactive.
CCc1c(C)nc2ncnn2c1Sc1ccc(NC(=O)Nc2ccc(OC)cc2OC)cc1 was read as FECH block active.
`CCc1nc(N2CCNC(C(=O)O)C2)ncc1C` (stereo unspecified) gave FECH block inactive.
For Cc1ccc(NC(=O)N2CCC(n3cnc4cccnc43)CC2)c(Cl)c1 the results were FECH block inactive.
CC(Cc1ccc2c(c1)OCO2)c1nccn1CCc1cccnc1 (stereo unspecified) was read as FECH block inactive.
Screening CCC(C)NC(=O)c1ccc(Cn2c(=O)c3cc(OC)c(OC)cc3n(CC(N)=O)c2=O)cc1 (stereo unspecified) returned FECH block inactive.
For CCc1cc(CN(C)C(=O)c2cnon2)on1 the results were FECH block inactive.
Screening COCCCNC(=O)c1ccc(CN2C(=O)CCn3nc(-c4cccc(Cl)c4)cc32)cc1 returned FECH block inactive.
For CC(C)(C)c1ccc(-c2nc3nc(CNc4cccc(C(F)(F)F)c4)cc(=O)n3[nH]2)cc1 the results were FECH block inactive.
For CCn1c(=O)n(Cc2cccc(F)c2)c(=O)c2cnc(-c3ccc(Cl)cc3)nc21 the results were FECH block inactive.
For Cc1cccc(CN2CCCN(CC(=O)Nc3c(C)cc(C)cc3C)S2(=O)=O)c1 the results were FECH block active.
`Cc1cccc(C(=O)Nc2cccc(OCc3cc(=O)n4ccc(C)cc4n3)c2)c1` gave FECH block inactive.
CCc1cc(CN2CCc3onc(-c4cccc5ccccc45)c3C2)[nH]n1 was read as FECH block inactive.
Cc1cc(C)c(CN2CCC3(CCNC(=O)CC3)CC2)c(C)c1 was read as FECH block active.
Screening O=C(CN1C(=O)CC(c2ccc(Br)s2)=Nc2ccccc21)Nc1ccccc1 returned FECH block inactive.
CCC(C)(C)NS(=O)(=O)c1ccc2c(c1)CCN2C(=O)CCC(=O)N1CCCCCC1 was read as FECH block inactive.
Screening Cc1cccc(N(Cc2nc3nc(C)cc(C)n3n2)C(=O)c2cccc(Cl)c2)c1 returned FECH block active.
`NS(=O)(=O)c1ccc(CCNC(=O)c2cc(-c3ccc(Cl)cc3)on2)cc1` gave FECH block inactive.
Screening Cc1ccc(NC(=O)CN2CCN(Cc3ccc(F)cc3)S2(=O)=O)cc1C returned FECH block inactive.
For Cc1ccc(-c2cc(C(=O)Nc3ccc(S(N)(=O)=O)cc3)no2)cc1 the results were FECH block inactive.
CCCN(CCC)CCNC(=O)c1cccn1-c1nnc(N2CCCCC2)s1 was read as FECH block inactive.
For CCn1nc(C)c(C(=O)NCc2ccc(-n3ccnc3C)cc2)c1C the results were FECH block inactive.
`C=CCN(C)C(=O)c1coc(COc2cccc3cccnc23)n1` gave FECH block inactive.
`COc1ccccc1CN(Cc1cccnc1)C(=O)c1sc(C)nc1C` gave FECH block inactive.
Cc1noc(C)c1CNC(=O)c1csc(CN(C)C)n1 was read as FECH block inactive.
`CCN1C(SCC(=O)Nc2ccccc2C)=NS(=O)(=O)c2ccccc21` gave FECH block active.
CCn1c(C2CCN(S(=O)(=O)c3ccc(C)c(C)c3)CC2)n[nH]c1=O was read as FECH block inactive.
Cc1cc(NC(=O)C2CCCC2)n(-c2ncnc3c2cnn3-c2ccc(Cl)cc2)n1 was read as FECH block inactive.
CCc1c(C)nc2ncnn2c1Sc1ccc(NC(=O)Nc2ccccc2Br)cc1 was read as FECH block inactive.
`Cc1cccc(CN2CCCN(CC(=O)Nc3cc(C)cc(C)c3)S2(=O)=O)c1` gave FECH block active.
CCc1ccccc1NC(=O)NCCn1c(-c2ccncc2)nc2cccnc21 was read as FECH block inactive.
`CC(C)(C)c1ccc(-c2nc3nc(CNc4ccc(F)cc4)cc(=O)n3[nH]2)cc1` gave FECH block active.
`CNC(=O)c1[nH]cnc1C(=O)NC1CCCCC1` gave FECH block active.
Screening CCN1C(SCC(=O)Nc2ccccc2F)=NS(=O)(=O)c2ccccc21 returned FECH block active.
For Cc1c(-c2ccccc2)[nH]c2c(CNc3nccc(N)n3)cc(Cl)cc12 the results were FECH block inactive.
`COc1ccccc1Cn1c(CNS(=O)(=O)c2ccc(F)cc2)nc2cccnc21` gave FECH block inactive.
`CCc1cc(Sc2ccccc2NC(=O)c2cccc(F)c2)n2ncnc2n1` gave FECH block inactive.
For COCCNc1nc(Nc2cc(OC)ccc2OC)c2cnn(-c3ccccc3)c2n1 the results were FECH block inactive.
For Cc1ccc(-c2cc(Nc3cccc4cccnc34)nc(C)n2)cc1 the results were FECH block inactive.
